Among all 310,000 compounds or so, about 14,000 (4.5%) showed an effect of 50% or more. The effect is printed as a negative number. For the sample, strong results were picked, then their nearest neighbours and some compounds at random.
What follows are compounds tested against human ether-à-go-go-related gene (hERG) potassium channel (human, UniProt Q12809) (assay: primary screen, population patch clamp on CHO cells stably expressing hERG; higher = less effect of the substance).
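Note: peak tail current of the secondary pulse compared with the same well before compound.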

human ether-à-go-go-related gene (hERG) potassium channel, sequence (Q12809 whole entry, looked up): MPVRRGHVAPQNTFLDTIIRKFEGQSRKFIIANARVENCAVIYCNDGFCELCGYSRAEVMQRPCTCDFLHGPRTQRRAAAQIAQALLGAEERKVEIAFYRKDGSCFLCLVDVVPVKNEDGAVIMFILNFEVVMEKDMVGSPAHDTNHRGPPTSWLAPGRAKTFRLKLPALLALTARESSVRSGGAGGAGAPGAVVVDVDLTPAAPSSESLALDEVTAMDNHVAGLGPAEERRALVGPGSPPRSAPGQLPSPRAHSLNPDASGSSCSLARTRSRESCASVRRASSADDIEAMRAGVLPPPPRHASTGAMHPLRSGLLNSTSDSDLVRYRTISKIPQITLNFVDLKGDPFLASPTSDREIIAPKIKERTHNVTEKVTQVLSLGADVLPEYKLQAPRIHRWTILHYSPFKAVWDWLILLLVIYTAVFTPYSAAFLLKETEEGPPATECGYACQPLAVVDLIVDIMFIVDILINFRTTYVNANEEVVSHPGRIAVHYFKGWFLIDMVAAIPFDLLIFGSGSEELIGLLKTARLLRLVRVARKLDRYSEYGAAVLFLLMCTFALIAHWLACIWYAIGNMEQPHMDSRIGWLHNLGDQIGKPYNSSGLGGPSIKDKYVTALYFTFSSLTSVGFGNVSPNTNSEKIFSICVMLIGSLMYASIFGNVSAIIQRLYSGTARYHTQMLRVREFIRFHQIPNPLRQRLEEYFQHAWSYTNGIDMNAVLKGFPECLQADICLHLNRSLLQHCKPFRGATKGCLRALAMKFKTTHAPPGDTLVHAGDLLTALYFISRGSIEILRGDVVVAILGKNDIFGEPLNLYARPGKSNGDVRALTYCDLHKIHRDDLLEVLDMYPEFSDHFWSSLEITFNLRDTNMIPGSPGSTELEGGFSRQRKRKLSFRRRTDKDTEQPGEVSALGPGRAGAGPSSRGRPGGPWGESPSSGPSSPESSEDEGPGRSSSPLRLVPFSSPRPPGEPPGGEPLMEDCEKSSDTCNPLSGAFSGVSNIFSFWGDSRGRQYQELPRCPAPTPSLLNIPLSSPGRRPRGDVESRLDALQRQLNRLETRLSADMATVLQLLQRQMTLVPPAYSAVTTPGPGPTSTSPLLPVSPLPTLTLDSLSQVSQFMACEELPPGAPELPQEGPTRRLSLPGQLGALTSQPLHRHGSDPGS

Structure (SMILES)	hERG current change (%, negative = inhibition) at 10uM [%]
O=C(c1sc2cc(Cl)ccc2c1Cl)N1CCN(CCc2ccccn2)CC1	-69.6
Cc1ccc(OCCn2cnc3c2c(=O)n(C)c(=O)n3C)cc1	20
Cc1nc2c(c(=O)n1CCC1=CCCCC1)c1nc3ccccc3nc1n2/N=C/c1ccco1	-22
COc1cc(OC)cc(OC(=O)c2cccc(S(=O)(=O)N3CCN(C)CC3)c2)c1	-14.1
CCOC(=O)C1CCCN(C2=NC(=O)/C(=C/c3ccc(N(C)C)cc3)S2)C1 (stereo not shown)	-24.9
COCCn1c(SCC(=O)Nc2ccc(S(N)(=O)=O)cc2)nc2ccccc21	-32.1
COc1cc(CN(C)CC2CCCN(CCc3ccccc3F)C2)cc(Cl)c1OC (stereo not shown)	-69.8
COc1ccccc1NC(=O)c1ccc(NC(=O)CN2CCCC2)cc1	-34.2
CCOC(=O)c1ccc(NC(=O)CN2CCN(c3ccccc3)CC2)cc1	5.34
COc1ccccc1NS(=O)(=O)c1cc(-c2cc(C)no2)ccc1OC	-5.52
CC(C)N1CCC(N2CCN(Cc3ccc(-c4ccc(Cl)cc4)o3)CC2CCO)CC1 (stereo not shown)	-64.5
CN1CCN(CCCN2c3ccccc3Sc3ccc(C(F)(F)F)cc32)CC1.Cl	-30.4
CCOC(=O)c1c(NC(=O)c2ccco2)sc2c1CCCCC2	9.58
COCCn1c(CN2CCN(c3ccccc3)CC2)nc2c1c(=O)n(C)c(=O)n2C	-13.8
CCN1CCN(C(c2cccs2)C(C)NC(=O)CC(C)C)CC1 (stereo not shown)	-6.37
NCc1nc(-c2ccc(Cl)cc2)no1	11.2
CC(=O)OC(C)C(=O)NS(=O)(=O)c1ccc(C)cc1 (stereo not shown)	12.3
O=C(CCCNS(=O)(=O)c1cccs1)N1CCN(c2ccc(F)cc2)CC1	-43.2
O=C(/C=C/c1ccccc1)Nc1cc(S(=O)(=O)N2CCOCC2)ccc1N1CCCC1	-1.04
O=C(Nc1cccc(Cl)c1)N1CCN(C/C=C/c2ccccc2)CC1	-68.5
Cc1ccc(C(C)C)c(OCC(=O)Nc2ccc3c(c2)nc(CCN2CCCCC2)n3C)c1	-75.8
CC(=O)Cn1c(N2CCC(Cc3ccccc3)CC2)nc2c1c(=O)[nH]c(=O)n2C	10.3

Reference: paper PMC4336329 (PLoS ONE, 2015)
